PubChem BioAssay (Tox21)
Results filed as inconclusive are left out. Entries that show only a call come without a potency. The source made the active and inactive calls. Calls follow the shape of the full dose curve.

Assay: cAMP Responsive Elements (CRE) small molecule agonists, cell-based qHTS assay (AID 1963590)
Conditions: CRE-bla HEK293T, beta-lactamase FRET ratio, 3 h; series mostly up to 92.4 µM
Text: U.S. Tox21 Program National Center for Advancing Translational Sciences [NCATS] Division of Preclinical Innovation [DPI] U.S. Environmental Protection Agency [EPA] National Institutes of Environmental Health Sciences [NIEHS] National Toxicology Program [NTP] U.S. Food and Drug Administration [FDA] Tox21 Assay Overview: CREB (cyclic-AMP Responsive Element Binding Protein) is a cellular transcription factor. It binds to certain DNA sequences called cAMP Responsive Elements (CRE) and regulates the transcription of the genes. […] This cell line can be used to find agonists/antagonists of the cyclic AMP signaling pathway. The activation of the report gene under culture conditions can be detected by fluorescence intensity. This cell line has been used to screen the Tox21 10K compound library to identify agonists that induce oxidative stress.
Tox21 Assay Protocol Summary: CRE-bla Hek 293T cells were suspended in assay medium (DMEM containing 10% dialyzed FBS, 0.1 mM NEAA, 1 mM sodium pyruvate and 25 mM HEPES) and dispensed at 2,000 cells/5 uL /well into 1536-well black wall/clear bottom plates using a Multidrop Combi (ThermoFisher Scientific, Waltham, MA) dispenser. After the assay plates were incubated at 37 C/5% CO2 for 18 hrs, 23 nL of compounds dissolved in DMSO, positive controls or DMSO only was transferred to the assay plate by a pintool workstation (Kalypsys, San Diego, CA). After the plates were incubated at 37 C/5% CO2 for 3 hrs, 1 uL of LiveBLAzer B/G FRET substrate (Invitrogen, Carlsbad, CA) was added to each well using Bioraptr Flying Reagent Dispenser (FRD, Aurora Discovery, San Diego, CA). The plates were incubated at room temperature for 2 h.

| SMILES | Potency |
| --- | --- |
| CCCCNC(=O)NS(=O)(=O)c1ccc(C)cc1 | inactive |
| CCc1nc(N)nc(N)c1-c1ccc(Cl)cc1 | inactive |
| C[C@@H](O)[C@H]1C(=O)N2C(C(=O)O)=C(S[C@@H]3CN[C@H](C(=O)N(C)C)C3)[C@H](C)[C@H]12 | inactive |
| CCNC(=S)NCC | inactive |
| CC(C)OP(=O)(CP(=O)(OC(C)C)OC(C)C)OC(C)C | inactive |
| C=C[Si](OCCOC)(OCCOC)OCCOC | inactive |
| CC(=O)OC(C)(C)C1CC=C(C)CC1 (stereo not given) | inactive |
| CC(=O)CC/C=C(\C)CCC=C(C)C | inactive |
| Cc1cc(C)c(O)c(C)c1 | inactive |
| CCCCCCCCCCCC(=O)OC | inactive |
| CC(=O)Oc1ccc(C)cc1 | inactive |
| O=c1[nH]cnc2c1ncn2[C@H]1CC[C@@H](CO)O1 | inactive |
| CCCCOC(=O)c1ccc(N)cc1 | inactive |
| CCCCCCCCCCCCN | inactive |
| c1ccc2scnc2c1 | inactive |
| CCCCCCCCCCC=CC1CC(=O)OC1=O (stereo not given) | inactive |
| Oc1ccc2ccccc2c1N=Nc1ccccc1 | inactive |
| N[C@@H](Cc1cc(I)c(Oc2ccc(O)c(I)c2)c(I)c1)C(=O)O | inactive |
| Cc1ccc(C)c(O)c1 | inactive |
| CCCCC(CC)C(=O)O (stereo not given) | inactive |

| SMILES | Potency |
| --- | --- |
| CC(O)C(=O)O (stereo not given) | inactive |
| CC(C)(C#N)c1cc(Cn2cncn2)cc(C(C)(C)C#N)c1 | inactive |
| CCCCCCc1ccc(O)cc1O | inactive |
| COC1=CC(=O)C[C@@H](C)[C@]12Oc1c(Cl)c(OC)cc(OC)c1C2=O | inactive |
| CCOc1ccc(NC(=O)CC(C)O)cc1 (stereo not given) | inactive |
| CCCCCCCCC | inactive |
| O=C1O[C@H](CO)[C@@H](O)[C@H](O)[C@H]1O | inactive |
| CC(=O)CCc1ccccc1 | inactive |
| CNC(=S)N(C)C | inactive |
| CCCCOCCOCCOC(C)=O | inactive |
| C=CCc1ccc(O)c(OC)c1 | inactive |
| CCc1cc(C(N)=S)ccn1 | inactive |
| CN(N=O)C(=O)N[C@@H]1[C@@H](O)[C@H](O)[C@@H](CO)O[C@@H]1O | inactive |
| CCCCOCCO | inactive |
| CC1=NN(c2ccccc2)C(=O)C1 | inactive |
| c1ccc2ccccc2c1 | inactive |
| OCCOCCOCCO | inactive |
| O=C(O)c1ccccc1 | inactive |
| CC(=O)OCc1ccc2c(c1)OCO2 | inactive |
| FC(F)(F)c1ccc(Cl)c(Cl)c1 | inactive |
